From PubChem BioAssay
HTT aggregate = mutant huntingtin aggregation inhibition; PC12 HttQ103-GFP aggregates, Acumen cytometry, 40 h; Potency, µM (titrated, usually from 46.1 µM), most hits filed as inhibitors; 1.1% of 220,000 active; AID 1688; further: nearly all actives have a fitted effect of over 60% in size
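Quantitative HTS on tebufenozide-induced (100 nM) PC12 cells stably expressing polyQ103 Huntingtin exon 1–GFP. Reduction of bright GFP aggregates, detected by laser scanning cytometry after lysis, identified actives across the titration.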
Tau ThT inhib = inhibitors of human tau fibril formation, thioflavin T binding; recombinant tau K18 P301L, heparin-induced fibrillization, ThT fluorescence; Potency, µM (series often up to 57.4 µM), usual class: inhibitors; 2.1% of 270,000 active; AID 1460; further: nearly all actives have a fitted effect of over 55% in size
Target sequence (P10636 561-689 P618L limits assumed): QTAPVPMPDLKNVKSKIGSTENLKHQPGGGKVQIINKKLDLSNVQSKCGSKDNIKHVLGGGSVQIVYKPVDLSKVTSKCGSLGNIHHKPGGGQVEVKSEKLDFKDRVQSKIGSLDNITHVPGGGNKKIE
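Recombinant human tau K18 fragment […] carrying P301L, 15 uM unlabeled plus 0.24 uM Alexa 594-labeled, was fibrillized with 20 uM heparin in 100 mM sodium acetate pH 7 for 6 hr at 37 C; 30 uM ThT fluorescence read after 1 hr.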
HTT ATP protect = cytoprotection in Huntington HTT-Q103 PC12 cell model; Potency, µM (top dose mostly 56.4 µM), usual class: activators; 0.14% of 230,000 active; PC12 HTT-Q103 induced, cytoprotection, ATP luminescence, 40 h; further: nearly all actives have a fitted effect of over 45% in size
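Readout: ATPlite luminescence (ATP level). Model: stable PC12, inducible Htt exon1 Q103-GFP. Inducer: tebufenozide, 100 nM final. Compounds: dose series. No G418 in medium.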
Tau FP inhib = tau fibrillization inhibition (FP) | P10636 | K18 P301L tau heparin fibrillization, Alexa594 FP, 6 h | Potency, µM (series often up to 57.7 µM), usual class: inhibitors | 0.39% of 280,000 active | AID 1468; further: nearly all actives have a fitted effect of over 55% in size
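Recombinant K18 P301L […], labeled with Alexa 594 at 0.24 uM over 15 uM unlabeled; heparin inducer 20 uM final; 37 C, 6 hr; FP endpoint.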
Tau fluor cs = counter-screen for tau fibril formation inhibitors; tau K18 P301L (four-repeat tau fragment) Alexa594 fluorescence, heparin fibrillization; Potency, µM (doses to about 57.7 µM); 0.93% of 280,000 active; AID 1463; further: nearly all actives have a fitted effect of over 55% in size
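Human K18 P301L tau (15 uM unlabeled plus 0.24 uM Alexa 594-labeled, final) in 100 mM sodium acetate pH 7 was mixed with compound and 20 uM heparin and incubated 6 hr at 37 C.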
Each line names hits and unclear results; the compound was inactive in the other large screens; [ ] = dose if it differs, or a comment. Hits are enriched below; roughly 3.7% of the tested compounds scored in any of these assays. The call rests on the fitted dose curve; in most records, active means well fitted curve in the direction sought with a large enough effect; inconclusive means small, poorly fitted or top-dose-only effect, or another doubt; inactive means no such curve, though single readings can be large; an effect the other way counts as inactive or inconclusive.

O=C(CN1CCCCC1)Nc1nnc(-c2ccc([N+](=O)[O-])cc2)s1	Tau ThT inhib 13µM
Nc1cc(-c2ccc(Cl)cc2)nn1S(=O)(=O)c1cccc2nsnc12	HTT aggregate inconclusive, Tau ThT inhib inconclusive, Tau fluor cs 18µM[quencher]
COc1ccc(N2CCN(C(=O)Cc3noc4ccc(C)cc34)CC2)cc1	none (no result: HTT aggregate, HTT ATP protect)
Cn1c(/N=C/c2cccs2)nc2ccccc21	none
CCOc1ccc(/C=C/C(=O)c2cc(Br)ccc(=O)c2O)cc1	HTT aggregate inconclusive, Tau ThT inhib 4.5µM, Tau FP inhib inconclusive, Tau fluor cs inconclusive (no result: HTT ATP protect)
Oc1c(Cl)cc(Cl)c2cccnc12	HTT aggregate 8.9µM, Tau ThT inhib inconclusive
CN(CCNC(=O)CCNC(=O)Cn1ccc2ccccc2c1=O)Cc1ccccc1	Tau FP inhib 22µM, Tau fluor cs 16µM[quencher]
Cc1nc(-n2nc(C)c(Cc3ccccc3Cl)c2C)sc1C(=O)N1CCCCC1C (stereo unspecified)	none (no result: HTT aggregate, HTT ATP protect)
CC(=O)Nc1cccc(C(=O)OC(C(=O)c2ccc(C)cc2)c2ccccc2)c1 (stereo unspecified)	Tau FP inhib 14.1µM, Tau fluor cs inconclusive
Cc1[nH]c2ccccc2c1CCN(Cc1cccnc1)C(=S)Nc1ccc(F)cc1	Tau fluor cs inconclusive
Cc1cccc(NC(=O)N2CC=C(c3c[nH]c4ccccc34)CC2)c1C	Tau ThT inhib inconclusive, Tau fluor cs 25µM[quencher] (no result: HTT aggregate, HTT ATP protect)
Cc1cc(C)c2c(CC(=O)Nc3ccc(S(=O)(=O)N4CCCC(C)C4)cc3)coc2c1 (stereo unspecified)	Tau FP inhib 14µM, Tau fluor cs inconclusive (no result: HTT aggregate, HTT ATP protect)
O=C1Nc2ccc(Cl)cc2C12Nc1ccccc1-c1nnc(SCc3ccccc3F)nc1O2 (stereo unspecified)	none
CCOC(=O)C1=C(C)NC(=O)N[C@@H]1c1coc2cc(C)cc(C)c2c1=O	none (no result: HTT aggregate, Tau ThT inhib, Tau FP inhib, Tau fluor cs)
Cc1cc(/C=C2\SC(=S)NC2=O)c(C)[nH]1	HTT aggregate inconclusive, Tau ThT inhib 16µM, Tau fluor cs inconclusive
O=C(O)COc1ccccc1C(Nc1cccnc1)c1cc(Cl)c2cccnc2c1O (stereo unspecified)	Tau ThT inhib 18µM, Tau FP inhib 32µM
CC(C)C(c1nnnn1C1CCCC1)N(C)C1CCCCC1 (stereo unspecified)	none
O=C(Nc1ccc(OC(F)(F)F)cc1)Nc1cccnc1	none
CCOC(=O)C1=C(CN(CC)Cc2ccccc2)NC(=O)NC1c1ccc(OC(C)C)cc1 (stereo unspecified)	none (no result: HTT aggregate, HTT ATP protect)
COc1ccc(N2CCN(c3nc(=S)n(-c4ccccc4)c(C)c3C(C)=O)CC2)cc1	Tau ThT inhib 28µM, Tau FP inhib inconclusive
COc1cc(C=C2C(=O)c3ccccc3C2=O)cc(OC)c1OC	Tau ThT inhib 14.1µM
CN(C)c1ccc(CNC(=O)C2CCCN(S(=O)(=O)c3ccc4c(c3)CCCC(=O)N4)C2)cc1 (stereo unspecified)	none (no result: HTT aggregate, HTT ATP protect)
O=C1CC(c2ccc3c(c2)OCO3)c2cc(O)ccc2O1 (stereo unspecified)	Tau ThT inhib inconclusive (no result: HTT aggregate)
COc1ccc(C2=CC3=C(Br)C(=O)C(C)(OC(=O)c4cccs4)C(=O)C3=CO2)cc1 (stereo unspecified)	none (no result: HTT aggregate)
CC(=O)Nc1ccc(N2C(C(C)=O)=NN(c3ccccc3)C2c2cccs2)cc1 (stereo unspecified)	Tau ThT inhib inconclusive, Tau fluor cs 25µM[quencher]
Cc1ccc(C(=O)Nc2nc(=O)[nH]s2)cc1	none
COC(=O)Cn1cnc2c(cnn2-c2ccccc2)c1=O	none
Cc1cc(O)ccc1N=Cc1c(C(F)(F)F)[nH][nH]c1=O	Tau ThT inhib 25µM, Tau FP inhib 32µM, Tau fluor cs inconclusive
COc1cccc(/C=N/NC(=O)c2cc3c(OC)c(OC)ccc3[nH]2)c1OC	Tau ThT inhib 7.9µM, Tau FP inhib inconclusive, Tau fluor cs inconclusive
C[N+](C)(N)Cc1nc(-c2ccc(Cl)cc2)no1	none (no result: HTT aggregate, Tau ThT inhib, Tau FP inhib, Tau fluor cs)
CCC1Sc2ccccc2N(CC(=O)NCc2ccc(C)cc2)C1=O (stereo unspecified)	none (no result: HTT aggregate, HTT ATP protect)
CC(=O)c1cccc(NC(=O)/C=C/c2ccc([N+](=O)[O-])s2)c1	HTT aggregate inconclusive, Tau ThT inhib 4µM, HTT ATP protect inconclusive, Tau FP inhib inconclusive, Tau fluor cs inconclusive
C/C(=C(/CCO)SS/C(CCO)=C(\C)N(C=O)Cc1cnc(C)nc1N)N(C=O)Cc1cnc(C)nc1N	none (no result: Tau ThT inhib, Tau FP inhib, Tau fluor cs)
CC(=C/c1ccccc1)/C=N/n1c(-c2ccncc2)n[nH]c1=S	HTT aggregate 2µM, Tau ThT inhib inconclusive
CCN(CC)c1ccc2cc(-c3nc(-c4ccc(Cl)cc4Cl)cs3)c(=O)oc2c1	Tau ThT inhib inconclusive (no result: HTT aggregate, HTT ATP protect)
COc1cccc(NC(=S)N(CCc2c(C)[nH]c3ccccc23)Cc2cccs2)c1	Tau fluor cs 8.9µM[quencher] (no result: HTT ATP protect)
CN(c1ccccc1)S(=O)(=O)c1nnc(NC(=O)c2ccccc2)s1	Tau ThT inhib inconclusive (no result: HTT aggregate, HTT ATP protect)
